Experimental data from ChEMBL document CHEMBL1157539, “Thousands of chemical starting points for antimalarial lead identification” (Nature, 2010).
The full ranking holds about 13,000 compounds; the median of “IFI” is about 4, and the highest 2% start at about 17. This is one part of a sample in which the highest values are shown more often than they occur.

test: GSK_TCMDC: Inhibition Frequency Index (IFI). The number of non-kinase HTS assays where a compound showed > 50 % inhibition, expressed as a percentage of the number of such assays in which the compound was tested; type: functional

| SMILES | IFI [%] |
| --- | --- |
| C=CCNS(=O)(=O)c1ccc(NC(=O)C(C)Oc2ccc([N+](=O)[O-])cc2)cc1 (stereo unspecified) | 14.8 |
| CNc1ccc(CNCc2ccc(-c3ccc(-c4nc5cc(C(F)(F)F)ccc5[nH]4)cc3)cc2)cc1 | 14.1 |
| COc1ccc(CC2(c3ccc(F)cc3)N=C(N)N(CCCc3ccc4c(c3)OCO4)C2=O)cc1 (stereo unspecified) | 6.45 |
| NCC1CCCN1Cc1cccc(-c2cccc(-c3nc4cc(F)ccc4[nH]3)c2)c1 (stereo unspecified) | 5 |
| COc1ccccc1CCNc1nc(C)cc(N[C@@H](Cc2ccccc2)C(=O)NCCCOC(C)C)n1 | 0 |
| COc1cc(CN/C(=N/c2ccc(-c3ccccc3)cc2)Nc2ccc(C#N)cc2O)cc(OC)c1 | 1.46 |
| O=C(Oc1ccc(C2CNCCc3c2cc(OC(=O)c2ccc(O)cc2)c(OC(=O)c2ccc(O)cc2)c3Cl)cc1)c1ccc(O)cc1 (stereo unspecified) | 5.07 |
| Cc1nc(-c2cccc(Nc3nccc(NCC(O)c4cccc(C(F)(F)F)c4)n3)c2)cs1 (stereo unspecified) | 11 |
| Cc1ccc2cc(NCCCCCCCCON3C(N)=NC(N)=NC34CCCCC4)ccc2n1 | 11.6 |
| O=C(Nc1ccc(Cl)cc1)Nc1ccc2nonc2c1 | 12.8 |
| COC(=O)c1ccc(CCC(C)NCC(O)c2cccc(Cl)c2)cc1 (stereo unspecified) | 2.88 |
| Nc1nc(Nc2cccc(O)c2)nc2ccccc12 | 5.04 |
| CCCc1cc(=O)[nH]c(-n2nc(C)cc2NC(=O)C(CC)c2ccccc2)n1 (stereo unspecified) | 18.5 |
| COc1ccc(O)c(C(=O)c2cc(C(=O)NC3CCCCC3)c(=O)n(C3CCCCC3)c2)c1 | 10.8 |
| CCc1cn(CCOC)c2ccc(C(=O)N[C@@H](Cc3ccccc3)[C@H](O)CNC(C)(C)CCCC(C)C)cc12 | 5.07 |
| Cc1c(-c2cccc(C(C)(C)NCCCN3CCCCC3)c2)cnc(N)c1C | 0.74 |
| FC(F)(F)c1ccccc1OCc1cc(-c2ccncc2)c(COc2ccccc2C(F)(F)F)cc1C1=CCNCC1 | 10.6 |
| CC(C)(C)OC(=O)N[C@@H](Cc1ccccc1)C(=O)Nc1cccc(-c2cccc(NC(=O)[C@H](Cc3ccccc3)NC(=O)OC(C)(C)C)c2)c1 | 0.72 |
| O=c1c(NCCCN(Cc2ccc(F)cc2)c2ccccn2)c(NCc2ccncc2)c1=O | 0.7 |
| FC(F)(F)c1ccc2[nH]c(-c3ccc(-c4cccc(CNCC5CCCO5)c4)s3)nc2c1 (stereo unspecified) | 7.92 |
| CC(C)c1ccc(NC(=O)NCC2CCCN(CCCCCNC(=O)/C=C/c3ccc(Cl)c(Cl)c3)C2)cc1 (stereo unspecified) | 12.1 |
| CN(c1ccc(NC(=O)Nc2cccc(Cl)c2)cc1)c1ccnc(N)n1 | 6.9 |
| COc1ccc(NS(=O)(=O)c2ccc(C(=O)Nc3ccc(OC(F)(F)F)cc3)cc2)cc1N1CCN(CC2CC2)CC1 | 8.49 |

| SMILES | IFI [%] |
| --- | --- |
| Cc1cccc(C(O)CNc2ccnc(Nc3cccc(-c4csc(C)n4)c3)n2)c1 (stereo unspecified) | 13.6 |
| CC1(C)N=C(N)N=C(N)C1c1ccc(Cl)c(Cl)c1 (stereo unspecified) | 1.43 |
| O=C(Nc1ccc(Cl)cc1)NC1CCN(CCCCCNC(=O)C2CC2c2ccc(Cl)c(Cl)c2)CC1 (stereo unspecified) | 10.2 |
| O=C(NC1CCC(N2CCC(O)(c3ccc(F)cc3)CC2)CC1)c1cc2ccccc2[nH]1 (stereo unspecified) | 1.54 |
| CN(c1ccccc1)c1ccnc(NC(=N)Nc2ccc(Cl)cc2)n1 | 18.4 |
| COc1ccc(NC(=O)Nc2ccc(C)c(-c3ccc(C(=O)NCCN4CCCC4)cc3)c2)cc1 | 0 |
| O=C(Nc1ccc(Cl)c(Cl)c1)Nc1cc(C(F)(F)F)ccc1Cl | 5.71 |
| COc1cccc2c1CCN(CCN1CCC(NC(=O)c3ccc(-c4cccc(Cl)c4Cl)cc3)CC1)C2 | 7.63 |
| Cc1[nH]c(C)c(-c2ccc(-c3ccc(Cl)cc3)nc2)c(=O)c1Cl | 0.92 |
| O=C(Nc1ccc(Cl)cc1)c1cccc2nc(C(F)(F)F)[nH]c12 | 21.3 |
| CC(C)COc1ccc(Cl)cc1Cc1ccc(-c2nc3cc(CCN4CCCC4)ccc3[nH]2)o1 | 22.2 |
| Nc1ccc(-c2ccc(NC(=O)Nc3cc(C(F)(F)F)ccc3F)cc2)cn1 | 1.32 |
| OCCN1CCN(Cc2ccc(-c3ccc(-c4nc5cc(F)ccc5[nH]4)cc3)cc2)CC1 | 8.91 |
| Oc1ccc(CCNCCCCCCNCCc2ccc(Br)cc2)cc1O | 5.15 |
| N=C(N)Nc1nc(-c2ccc(NC(=N)N3CCC[C@H]3CN3CCCC3)cc2)cs1 | 2.17 |
| CCCOc1ccc(CCCON2C(N)=NC(N)=NC2(C)C)cc1 | 6.29 |
| CCc1c(C)nc(-n2nc(C)cc2NC(=O)C(CC)c2ccccc2)[nH]c1=O (stereo unspecified) | 11.8 |
| CC1(C)NC(N)=NC(=N)N1OCc1cccs1 | 1.43 |
| O=C(Nc1cccc(C(F)(F)F)c1)Nc1ccc(F)c([N+](=O)[O-])c1 | 15.8 |
| CN1CCN(CC(=O)Nc2cccc(-c3cccc(-c4nc5ccccc5[nH]4)c3)c2)CC1 | 1.8 |
| CNC(=O)c1cnc(Nc2ccc(OCC(O)CN(C)C)cc2)nc1Nc1cccc(OC)c1 (stereo unspecified) | 2.22 |
| CCCN(CCC)C(=O)c1cc(C(=O)N[C@@H](Cc2ccccc2)[C@H](O)CNC(C)(C)c2cccc(OC)c2)cc(N2CCCCS2(=O)=O)c1 | 3.62 |
| Cc1cc(NCCC(=O)NCCOc2ccccc2)nc(NCCOc2ccccc2)n1 | 4.88 |

| SMILES | IFI [%] |
| --- | --- |
| O=[N+]([O-])c1ccc(/C=N/O)nc1 | 23.4 |
| Cc1[nH]c(C)c(-c2ccc(CCc3ccc(N)cc3)cc2)c(=O)c1Cl | 1.89 |
| O=C(/C=C/c1ccc(Cl)c(Cl)c1)NCCCCCN1CCCC(CCCNC(=O)Nc2ccc(C(F)(F)F)cc2)C1 (stereo unspecified) | 11.3 |
| FC(F)(F)c1cccc(CCNc2nccc(NCc3ccc(Cl)cc3Cl)n2)c1 | 25 |
| CS(=O)(=O)NCCCNCc1ccc(-c2ccc(-c3nc4cc(F)ccc4[nH]3)cc2)cc1 | 5.94 |
| CCC(C)Oc1ccc(CCCON2C(N)=NC(N)=NC2(C)C)cc1 (stereo unspecified) | 5.76 |
| Oc1ccc(CCNc2nc(NCc3ccc4cc(Cl)ccc4c3)nc(N3CCNCC3)n2)cc1 | 17.2 |
| Oc1ccc2ccccc2c1CNCCC1CCCCC1 | 2.96 |
| CN(C)Cc1cccc(-c2cnc(N)c(-c3nc4cc(S(C)(=O)=O)ccc4[nH]3)c2)c1 | 7.41 |
| CCCc1cccc(OC)c1OCCCON1C(N)=NC(N)=NC1(C)C | 4.51 |
| OC(CNc1ccnc(Nc2cccc(Cl)c2)n1)c1cccc(C(F)(F)F)c1 (stereo unspecified) | 13.3 |
| CCCCc1ccc(S(=O)(=O)Nc2ccc3c(c2)CCN(Cc2c[nH]c4cnccc24)CC3)cc1 | 19.4 |
| COc1c(Br)cc(Br)cc1-c1ccc(CN2CC3CCC2CC3)[nH]1 | 21.1 |
| COc1cc2cc(C(=O)Nc3ccccc3)c(N)nc2cc1OC | 1.28 |
| O=C(NC1CCC(N2CCN(c3cccc(C(F)(F)F)c3)CC2)CC1)c1cc2ccccc2[nH]1 (stereo unspecified) | 17.6 |
| CS(=O)(=O)CCNCc1nc(-c2ccc3c(Nc4ccc(F)c(O)c4)ccnc3c2)cs1 | 3.73 |
| CCCCCCCOc1ccc(NC(=O)Nc2ccc(Cn3ncc(N4CCCNCC4)c(Cl)c3=O)cc2)cc1 | 19.1 |
| CCn1c(-c2nonc2N)nc2c(-c3cccc(NC(=O)Nc4cccc(OC)c4)c3)ncc(OCCCN)c21 | 15.6 |
| O=C(NC1CCC(N2CCC(c3ccccc3C(F)(F)F)CC2)CC1)c1cc2ccccc2[nH]1 (stereo unspecified) | 10.4 |
| Cc1ccccc1C(O)CNc1ccnc(Nc2cccc(C#N)c2)n1 (stereo unspecified) | 7.69 |
| CC(=O)Nc1ccc(CN2CCC(NC(=O)c3ccc(-c4cccc(C(F)(F)F)c4)s3)CC2)cc1 | 10.3 |
| Nc1nc2c(ncn2COC(COCc2ccccc2)COCc2ccccc2)c(=O)[nH]1.Nc1nc2ncn(COC(COCc3ccccc3)COCc3ccccc3)c2c(=O)[nH]1 | 0 |
| FC(F)(F)c1cccc(CCNc2nccc(NCc3ccccc3Cl)n2)c1 | 8 |

| SMILES | IFI [%] |
| --- | --- |
| NC1=NC2(CCCCC2)N(OCCCCCCc2ccccc2)C(N)=N1 | 23.9 |
| CN(C)c1nc(NCc2ccccc2)nc(N/N=C/c2cc([N+](=O)[O-])ccc2O)n1 | 6.16 |
| CCCCCCSc1nnc(COc2cccc3ccccc23)n1-c1ccc(OC)cc1 | 5.43 |
| c1ccc(Oc2ccc(Nc3ccnc(Nc4cccc(CNCCCN5CCOCC5)c4)n3)cc2)cc1 | 7.41 |
| O=C(N[C@@H](Cc1ccccc1)[C@H](O)CNCCC(F)(F)F)c1cccc(OCC2CC2)c1 | 6.1 |
| C#Cc1cccc(NC(=O)[C@H](CC2CCCCC2)Nc2ccc(C#N)c3ccccc23)c1 | 3.77 |
| COc1ccc(C(c2ccc(N(C)C)cc2)c2ccc(N(C)C)cc2)cc1 | 18.2 |
| CCCCCCNC(=N)c1ccc(OCCCCCOc2ccc(C(=N)NCCCCCC)cc2)cc1 | 12.3 |
| CC(C)(C)OC(=O)Nc1cccc(-c2csc(NC(=N)N)n2)c1 | 4.08 |
| COc1cc2nc(-c3ccc(Br)cc3)cc(N)c2cc1OC | 11.1 |
| Cc1ccc(F)cc1-c1cc(N2CCCN(C(=O)c3ccc(Br)o3)CC2)ncn1 | 0 |
| COc1ccc(CC2(c3ccc(F)cc3)N=C(N)N(CCCc3ccccc3)C2=O)cc1 (stereo unspecified) | 16.7 |
| CN(Cc1cccc(F)c1)C1CCN(c2cc(NC(=O)c3cccc(F)c3)ccn2)CC1 | 0 |
| CC(C)c1ccc(CN2CCC(NC(=O)c3ccc(-c4cccc(Cl)c4)s3)CC2)cc1 | 12.1 |
| NC1=NC2(CCCCC2)N(OCCCCCCN2C(=O)c3ccccc3C2=O)C(N)=N1 | 1.43 |
| O=C(Nc1ccccc1Cc1ccccc1)c1ccccc1C(F)(F)F | 0.78 |
| c1ccc(CCNc2ccnc(Nc3ccc4[nH]nnc4c3)n2)cc1 | 3.23 |
| Nc1nccc2ccc(-c3ccc(NC(=O)Nc4cc(C(F)(F)F)ccc4F)cc3)cc12 | 20.2 |
| Cc1cc(N)nc2ccc(-c3ccc(CN)cc3)cc12 | 4.83 |
| Cc1nc(C)c(-c2ccc(Oc3ccc(Cl)cc3Cl)cc2)c(O)c1Br | 1.52 |
| CCc1c(C(=O)NC2CCC(N3CCC(c4ccccc4OC)CC3)CC2)[nH]c2ccc(OC)cc12 (stereo unspecified) | 6.45 |
| COc1cc(C(=O)Nc2ccc(-c3nc4ccccc4[nH]3)cc2)cc(OC)c1OC | 1.4 |
